Source: PubChem (National Center for Advancing Translational Sciences (NCATS))
IMPase Li cell: IMPase inhibition in cells with lithium potentiation; CHO-M1 cells, IP1 TR-FRET (IP-One), carbachol + lithium; Potency, µM (highest dose often 59.4 µM), without a hit: at the top dose activity, negative = IMPase inhibition, actives largely listed as inhibitors; 210,000 tested, 0.35% active;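 further: IP1 builds up when IMPase is blocked and the TR-FRET signal falls; potency means the concentration at half of the fitted maximal effect; plate controls were basal vehicle for no effect and high inhibitor control for full effect; nearly all actives have a fitted effect of over 50% in size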
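CHO cells stably expressing M1 receptor (2000/well) were cultured 16–30 h, then exposed to compounds with a small lithium addition for 30 min at 37C. IP1 was measured by TR-FRET competition; AC50 from Hill fits.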
HPGD inh: HPGD (human) dehydrogenase inhibition | 150,000 tested, 4.3% active | purified HPGD, NADH fluorescence kinetic, PGE2 substrate | P15428 | Potency, µM, inactives show at the highest dose activity change, negative = inhibition, hits mostly inhibitors; active means well fitted inhibition curve with a large enough effect, not every such curve was filed as active; inconclusive means small, poorly fitted or top-dose-only effect, or another doubt; inactive means no such curve, though single readings can be large or run the other way; further: potency means the concentration at half of the fitted maximal effect
Target sequence (P15428 whole entry, looked up): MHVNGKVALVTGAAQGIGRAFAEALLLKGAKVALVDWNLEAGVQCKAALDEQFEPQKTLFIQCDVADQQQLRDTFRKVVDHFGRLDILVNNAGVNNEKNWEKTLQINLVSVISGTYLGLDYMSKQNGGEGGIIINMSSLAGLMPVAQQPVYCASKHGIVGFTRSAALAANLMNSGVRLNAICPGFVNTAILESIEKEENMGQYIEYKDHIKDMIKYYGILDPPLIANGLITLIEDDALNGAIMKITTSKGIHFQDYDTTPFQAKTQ
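20 nM HPGD preincubated 15 min at room temperature with compound in 50 mM Tris-HCl pH 8, 0.01% Tween 20. Started with 1 mM NAD+ and 30 uM prostaglandin E2; NADH fluorescence (360/450 nm) read 5 times over 30-s intervals, last minus first.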
IMPase cell inh: IMPase inhibition in cells. CHO-M1 cells, IP1 accumulation, HTRF TR-FRET ratio. 120,000 tested, under 10 active. inhibition (IP1 accumulation), % at 46.1 µM. P97697; active means well fitted curve in the direction sought with a large enough effect in the signal ratio, not every such curve was filed as active; inconclusive means small, poorly fitted or top-dose-only effect, or a change in a side signal; inactive means no such curve, though single readings can be large or run the other way; the % refers to the signal ratio;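 further: cells stimulated with carbachol in lithium chloride buffer; plate controls were DMSO basal wells for no effect and reference inhibitor wells for full effect; higher means more IMPase inhibition seen as more IP1 and lower FRET ratio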
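Measured: the HTRF emission ratio (665/620 nm) plus the 620 nm donor channel, each fitted to the Hill equation to give AC50. Cells were CHO-M1 given compounds up to 46 uM and a 30 min carbachol stimulation at 37C.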
12-hLO inh: 12-hLO (ALOX12) enzyme inhibition; P18054; purified 12-hLO, xylenol orange hydroperoxide absorbance; Potency, µM (series often up to 57.1 µM), inactives show at the highest dose activity change, negative = inhibition, most hits filed as inhibitors; 150,000 tested, 0.12% active; further: potency means the concentration at half of the fitted maximal effect; nearly all actives have a fitted effect of over 55% in size
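Xylenol orange chromogenic assay: hydroperoxide from 12hLO oxidises Fe(II), giving red-shifted Fe(III)-XO absorbance. Conditions: 150 nM enzyme, 40 uM arachidonic acid, 25 mM Hepes pH 7.0, 0.01% Triton X-100, 30 min, room temperature.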
ALDH1A1 block: ALDH1A1 (human) enzyme inhibition | 220,000 tested, 7.3% active | Potency, µM (doses to about 75.3 µM), without a hit: top-dose activity, negative = inhibition, usual class: inhibitors | P00352 | Purified ALDH1A1, NADH fluorescence, propionaldehyde substrate; active means well fitted inhibition curve with a large enough effect, not every such curve was filed as active; inconclusive means small, poorly fitted or top-dose-only effect, or another doubt; inactive means no such curve, though single readings can be large or run the other way;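 further: potency means the concentration at half of the fitted maximal effect; plate controls were no enzyme wells and a reference inhibitor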
Target sequence (P00352 whole entry, looked up): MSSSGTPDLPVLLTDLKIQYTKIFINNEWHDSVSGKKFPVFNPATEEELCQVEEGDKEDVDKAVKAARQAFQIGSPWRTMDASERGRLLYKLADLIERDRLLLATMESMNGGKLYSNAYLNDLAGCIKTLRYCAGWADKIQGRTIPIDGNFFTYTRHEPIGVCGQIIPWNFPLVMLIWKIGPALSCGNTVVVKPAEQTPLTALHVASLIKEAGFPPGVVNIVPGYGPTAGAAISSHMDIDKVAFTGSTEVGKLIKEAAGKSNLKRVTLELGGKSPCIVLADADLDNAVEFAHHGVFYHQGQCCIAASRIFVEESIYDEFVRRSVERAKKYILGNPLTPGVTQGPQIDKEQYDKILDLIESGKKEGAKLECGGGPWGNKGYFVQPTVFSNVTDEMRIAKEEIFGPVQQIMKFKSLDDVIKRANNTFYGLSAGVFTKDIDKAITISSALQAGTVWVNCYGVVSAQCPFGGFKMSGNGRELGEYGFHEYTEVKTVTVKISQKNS
NPSR antagonist: blocks cAMP signaling of the human neuropeptide S receptor; Q6W5P4; CHO-NPSR cells, cAMP TR-FRET, antagonist mode; Potency, µM (highest dose often 38.3 µM), for the others: at the highest dose activity change, negative = inhibition, usual class: inhibitors; 220,000 tested, 1% active; AID 1461; further: potency means the concentration at half of the fitted maximal effect; nearly all actives have a fitted effect of over 50% in size
The depositor's hits bear a star; [ ] = remark or other dose. This is a sample that favours compounds with a hit; in the whole collection about 8.9% have one here. Unless noted, the call rests on the fitted dose curve; in most records, active means well fitted curve in the direction sought with a large enough effect; inconclusive means small, poorly fitted or top-dose-only effect, or another doubt; inactive means no such curve, though single readings can be large; an effect the other way counts as inactive or inconclusive. Unless noted, on the % scale 0 is the no-effect control and ±100 the full control effect.

How did Cc1cc(NC(=S)Nc2cccc3ccccc23)n[nH]1 do in these assays?
IMPase Li cell: -2%; ALDH1A1 block: 6.3µM*; NPSR antagonist: -8%

Results for CCOC(CNC(=O)CCc1c(C)nc2nc(C)nn2c1C)OCC ?
IMPase Li cell: 7%[38.3 µM]; HPGD inh: -4%; IMPase cell inh: -5; 12-hLO inh: 7%; ALDH1A1 block: -1%; NPSR antagonist: 16%[46.1 µM]

Results for CCCCNC(=O)c1ccc2c(SCC(=O)O)c3c(nc2c1)CCCC3 ?
IMPase Li cell: -7%; HPGD inh: 13µM*; 12-hLO inh: 2%; ALDH1A1 block: inconclusive; NPSR antagonist: 0%

What do the screens show for `O=C1C=C(NCCN2CCOCC2)C(=O)c2cnccc21`?
IMPase Li cell: 11%; HPGD inh: -16%; 12-hLO inh: -7%; ALDH1A1 block: -8%; NPSR antagonist: -10%

Results for Cc1ccc(-n2c(SCC(=O)NCc3ccco3)nc3nc4c(cc3c2=O)COC(C)(C)C4)cc1 ?
IMPase cell inh: 10; 12-hLO inh: -10%; ALDH1A1 block: 0.79µM*; NPSR antagonist: -9%[46.1 µM]

How did Cc1ccc(/C=C/C(=O)Nc2ccc(Oc3ccccc3)cc2)o1 do in these assays?
IMPase Li cell: 15%; HPGD inh: 25µM*; IMPase cell inh: 13; 12-hLO inh: -2%; ALDH1A1 block: 24µM*; NPSR antagonist: -3%[46.1 µM]

What do the screens show for `O=C(NCc1ccco1)c1nc2ccccc2s1`?
IMPase Li cell: 20%[38.3 µM]; HPGD inh: inconclusive; IMPase cell inh: -5; 12-hLO inh: 0%; ALDH1A1 block: inconclusive; NPSR antagonist: -3%[46.1 µM]

How did S=c1[nH]c2ccccc2s1 do in these assays?
IMPase Li cell: 5%; HPGD inh: 25µM*; 12-hLO inh: -4%[0.00818 µM]; ALDH1A1 block: 11µM*

What do the screens show for `CCOC(=O)c1sc(N)c(C(N)=O)c1C`?
IMPase Li cell: 2%; ALDH1A1 block: inconclusive; NPSR antagonist: 12%

What do the screens show for `Cc1cccc2cc(C(c3nnnn3CC3CCCO3)N3CCOCC3)c(=O)[nH]c12` (stereo not drawn)?
IMPase Li cell: 1%[38.3 µM]; HPGD inh: inconclusive; IMPase cell inh: 13; 12-hLO inh: -4%; ALDH1A1 block: inconclusive; NPSR antagonist: 11%[46.1 µM]

How did O=C(NCc1ccco1)c1cc(NS(=O)(=O)c2cccc([N+](=O)[O-])c2)ccc1O do in these assays?
IMPase Li cell: 8%; ALDH1A1 block: 11µM*; NPSR antagonist: -3%

What do the screens show for `COc1ccc(-c2noc(-c3ccccc3-c3ccccc3)n2)cc1`?
IMPase Li cell: -1%[38.3 µM]; HPGD inh: -5%; IMPase cell inh: 2; 12-hLO inh: -5%; ALDH1A1 block: -4%; NPSR antagonist: -12%[46.1 µM]

What do the screens show for `Cc1ccc(-n2c(SCC3CCCCO3)nnc2-c2ccco2)cc1` (stereo not drawn)?
IMPase Li cell: 28%[38.3 µM]; HPGD inh: 16µM*; IMPase cell inh: -17; 12-hLO inh: -5%; ALDH1A1 block: inconclusive; NPSR antagonist: inconclusive

What do the screens show for `C=CCN1C(=O)CSc2ccc(C(=O)NCc3cccs3)cc21`?
IMPase Li cell: 6%; ALDH1A1 block: 8.9µM*; NPSR antagonist: -7%

What do the screens show for `COC(=O)CNC(=O)CNC(=O)Nc1ccccc1`?
IMPase Li cell: 28%[38.3 µM]; HPGD inh: -8%; IMPase cell inh: -4; 12-hLO inh: 0%; ALDH1A1 block: 8%; NPSR antagonist: -7%[46.1 µM]

What do the screens show for `Cc1cccc(C(=O)c2ccccc2C(=O)O)c1`?
ALDH1A1 block: -3%; NPSR antagonist: -3%

Results for O=C(c1ccc(COc2ccccc2Br)o1)N1CCCCCC1 ?
IMPase Li cell: 16%[38.3 µM]; HPGD inh: 14µM*; IMPase cell inh: 18; 12-hLO inh: -8%; ALDH1A1 block: 16µM*; NPSR antagonist: -27%[46.1 µM]

How did CCc1cccc(C)c1NC(=O)CSc1nc2ccc(N3C(=O)c4ccccc4C3=O)cc2s1 do in these assays?
IMPase Li cell: 16µM*; HPGD inh: -10%; IMPase cell inh: -8; 12-hLO inh: -5%; ALDH1A1 block: 4%; NPSR antagonist: 9%[46.1 µM]

Results for CCC/C=C(\CCC)C(NC(=O)c1cccs1)c1ccc(C(=O)OC)cc1 (stereo not drawn) ?
IMPase Li cell: 24%; HPGD inh: -25%; 12-hLO inh: 5%; ALDH1A1 block: -4%

What do the screens show for `CCCCN(C(=O)CNC(=O)c1cccs1)C(C(=O)NC1CCCCC1)c1cccnc1` (stereo not drawn)?
IMPase Li cell: 7%; HPGD inh: -18%; IMPase cell inh: -20; 12-hLO inh: -1%; ALDH1A1 block: 7%; NPSR antagonist: -1%[46.1 µM]

Results for CN(C)c1ccc(-c2nc(Nc3ccncc3)c3ccccc3n2)cc1 ?
IMPase Li cell: 7%; HPGD inh: inconclusive; 12-hLO inh: -16%; ALDH1A1 block: -5%

How did S=c1[nH]nc(-c2ccc(Cl)cc2Cl)n1Cc1ccccc1 do in these assays?
IMPase Li cell: 16%; HPGD inh: 16µM*; 12-hLO inh: -22%; ALDH1A1 block: 32µM*; NPSR antagonist: -18%

Results for Cc1ccc(NC(=O)CCSCCC(=O)Nc2ccc(C)c(C)c2)cc1C ?
IMPase Li cell: -17%[38.3 µM]; HPGD inh: -24%; IMPase cell inh: 3; 12-hLO inh: -19%; ALDH1A1 block: 18µM*; NPSR antagonist: -16%[46.1 µM]

Results for CC(=O)NS(=O)(=O)c1ccc(NC(=O)c2ccc3c(c2)C(=O)N(CCC(C)C)C3=O)cc1 ?
IMPase Li cell: -4%; HPGD inh: 28µM*; 12-hLO inh: -3%; ALDH1A1 block: inconclusive; NPSR antagonist: 12%

How did CCC(c1nnnn1Cc1ccco1)N(Cc1ccccc1OC)Cc1cc2cc(C)ccc2[nH]c1=O (stereo not drawn) do in these assays?
IMPase Li cell: 1%[38.3 µM]; HPGD inh: -14%; IMPase cell inh: 3; 12-hLO inh: -15%; ALDH1A1 block: inconclusive; NPSR antagonist: inconclusive

How did COC(=O)c1ccc2c(=O)n(CCO)c(=S)[nH]c2c1 do in these assays?
IMPase Li cell: 12%[38.3 µM]; HPGD inh: -12%; IMPase cell inh: 3; 12-hLO inh: 0%; ALDH1A1 block: -11%; NPSR antagonist: -11%[46.1 µM]

How did Oc1ccccc1C1=NOC(O)(C(F)F)C1 (stereo not drawn) do in these assays?
IMPase Li cell: -8%[38.3 µM]; HPGD inh: 16µM*; IMPase cell inh: 5; 12-hLO inh: -2%; ALDH1A1 block: 1%; NPSR antagonist: 5%[46.1 µM]
